# Data as given in PubChem BioAssay (EPA / NIEHS).
# Inconclusive results are not listed. Activity calls are given as the source filed them. How the source made its calls, unless noted: active means hit-call score of the fitted dose curve at least 0.9, where 1 is the maximum; inactive means score below 0.9.
# Tests used:
# [1] = CCTE_Simmons_MITO_basal_resp_rate: CCTE's HepG2 Seahorse XF Respirometric Screening Assay at Basal Respiratory State, Simmons Lab (AID 2284001); settings: actives raise or lower the signal
# Summary of the method: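 HepG2 cells were given test chemicals at 7 concentrations, 125 nM to 100 uM final, and oxygen consumption rate was read every 6 min (3 min mix, 3 min measure) over 72 min. Basal-phase OCR was fitted bidirectionally against DMSO.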
# [2] = CCTE_Simmons_MITO_max_resp_rate: CCTE's HepG2 Seahorse XF Respirometric Screening Assay at Maximal Respiratory State [uncoupled], Simmons Lab (AID 2284002); settings: actives raise or lower the signal
# Summary of the method: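 Maximal (FCCP-uncoupled) respiration rate in HepG2, from Seahorse kinetic OCR over 72 min at 6 min cycles. Compounds at 125 nM–100 uM final, 7 points, three biological replicates; both directions fit relative to DMSO.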
# [3] = CCTE_Simmons_MITO_inhib_resp_rate: CCTE's HepG2 Seahorse XF Respirometric Screening Assay at Inhibited Respiratory State [full ETC block], Simmons Lab (AID 2284006); settings: actives raise or lower the signal
# Summary of the method: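 HepG2 oxygen consumption was measured by Seahorse XF after compound, FCCP, then rotenone/antimycin A injections. Seven concentrations from 125 nM to 100 uM (final) were tested, with 6-min kinetic reads over 72 minutes. Inhibited-state OCR was fitted bidirectionally against DMSO.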
# [4] = CCTE_Simmons_MITO_viability: CellTiter-Glo Viability Assessment for CCTE's HepG2 Seahorse XF Respirometric Screening Assay [post-hoc], Simmons Lab (AID 2284007; active means hit-call score of the fitted dose curve at least 0.9, where 1 is the maximum)
# Summary of the method: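 HepG2 cells exposed 90 min to 7 concentrations from 125 nM to 100 uM final, then ATP measured by luciferase luminescence. Three biological replicates per concentration; DMSO vehicle; dichlone control at 10 nM–100 uM.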
# [5] = CCTE_Harrill_HTTr_Apoptosis_MCF7: CCTE's 6-hour Apoptosis Assessment for the High-Throughput Transcriptomics (HTTr) Platform, in MCF-7 cells cultured in DMEM + 10% fetal bovine serum, Harrill Lab (AID 2284011)
# Summary of the method: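 High-content imaging of CellEvent Caspase 3/7 Green signal follows a six-hour exposure, with eight concentrations per chemical. MCF-7 cells grown in DMEM plus 10% fetal bovine serum; activity fitted in both directions against DMSO.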
# [6] = molecular target: Ratio of Nucleoli Translocation and Cytoplasm, AR (gene 367) (UniProt P10275); experiment: UPITT_HCI_U2OS_AR_TIF2_Nucleoli_Cytoplasm_Ratio_Agonist: University of Pittsburgh U2OS Androgen Receptor-Transcriptional Intermediary Factor 2 (AR-TIF2) Agonism High Content Imaging Assay for Ratio of Nucleoli Translocation and Cytoplasm (AID 2284000; active means hit-call score of the fitted dose curve at least 0.9, where 1 is the maximum;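 further: hits raise the red nucleolar to cytoplasm ratio above vehicle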)
# Summary of the method: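 U2OS cells expressing RFP-tagged human AR and GFP-tagged TIF2 were imaged by high-content fluorescence microscopy. The endpoint is the ratio of nucleolar to cytoplasmic red fluorescence, fitted for gain of signal relative to DMSO. Concentration-response spanned 0.195 to 50 uM final (0.5% DMSO).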
# [7] = CCTE_Shafer_MEA_acute_spike_number: CCTE's Neural Acute Assay for Total Number of Spikes, Shafer Lab (AID 2284008)
# Summary of the method: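 Total spike count from 40 min recordings before and during compound exposure (0.03-40 uM), given as per-well percent change. Cortical cultures from rat, DIV 13 or 15, 37 C; adaptive detection threshold 8x rms noise.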
# [8] = CCTE_Shafer_MEA_acute_firing_rate_mean: CCTE's Neural Acute Assay for Mean Firing Rate, Shafer Lab (AID 2284009);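 further: analyzed for loss of signal so actives lower firing rate relative to DMSO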
# Summary of the method: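 Read-out: well-mean spike rate (spikes/recording length/electrodes), % change from 40 min pre-dose baseline to 40 min with compound. Rat cortical cultures, DIV 13 or 15, 37 C; 0.03-40 uM; DMSO as negative control.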
# [9] = CCTE_Shafer_MEA_acute_burst_number: CCTE's Neural Acute Assay for Single-Electrode Bursts, Shafer Lab (AID 2284013)
# Summary of the method: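 Rat cortical cultures, DIV 13/15; 40 min baseline, then 40 min with compound 0.03-40 uM, 37 C. Spikes: 300-5000 Hz band-pass, threshold 8x rms noise. Readout = % change in single-electrode bursts vs baseline, loss-of-signal fit.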
# [10] = CCTE_Shafer_MEA_acute_burst_duration_mean: CCTE's Neural Acute Assay for Mean Burst Duration, Shafer Lab (AID 2284014);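 further: hits are decreases in mean burst duration relative to DMSO controls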
# Summary of the method: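 Primary rat cortical neurons on 16-electrode MEA wells, treated on DIV 13 or 15 with compound (0.03-40 uM; ≥3 wells each). 40-min baseline and 40-min exposure recordings at 37 C; percent change in mean burst duration per well versus DMSO.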
# [11] = CCTE_Shafer_MEA_acute_interburst_interval_mean: CCTE's Neural Acute Assay for Mean Interburst Interval, Shafer Lab (AID 2284016);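 further: percent change of mean interburst interval versus each well's own pre-dose baseline; curves fitted for decrease in interburst interval relative to DMSO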
# Summary of the method: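 Primary rat cortical neurons on 16-electrode MEA wells were recorded 40 min at baseline on DIV 13 or 15, then 40 min after compound (0.03-40 uM), at 37 C. Value is percent change in mean interburst interval per well, DMSO as negative control.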
# [12] = CCTE_Shafer_MEA_acute_burst_percentage_std: CCTE's Neural Acute Assay for Standard Deviation of Burst Percentage, Shafer Lab (AID 2284018);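 further: fitted in the negative direction so actives lower burst percentage SD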
# Summary of the method: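 Primary rat cortical neurons on 16-electrode MEA wells were recorded 40 min at baseline (DIV 13 or 15), then 40 min after compound (0.03-40 uM), at 37 C. Well value is SD across electrodes of spikes-in-bursts/total spikes; endpoint is percent change, DMSO-referenced.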
# [13] = CCTE_Shafer_MEA_acute_per_network_burst_spike_number_mean: CCTE's Neural Acute Assay for Average Number of Spikes in a Network Burst, Shafer Lab (AID 2284019);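 on AC50: curve fitted for loss of signal so actives reduce spikes per network burst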
# Summary of the method: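 Primary rat cortical neurons on 16-electrode MEA wells, DIV 13 or 15, 37 C; 40-min baseline then 40-min recording with compound (0.03-40 uM). Spikes per network burst (total spikes/number of bursts) expressed as percent change from baseline, DMSO reference.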
# [14] = CCTE_Shafer_MEA_acute_per_network_burst_spike_number_std: CCTE's Neural Acute Assay for Standard Deviation of Number of Spikes in a Network Burst, Shafer Lab (AID 2284020);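 further: fitted for decrease in spike-number SD versus DMSO so actives lower it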
# Summary of the method: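 Primary rat cortical neurons on 48-well MEAs (16 electrodes/well) recorded at DIV 13 or 15: 40-min baseline, then 40 min with compound (0.03-40 uM), 37 C. Value is percent change in SD of spikes per network burst, relative to DMSO.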
# [15] = CCTE_Shafer_MEA_acute_per_network_burst_electrodes_number_mean: CCTE's Neural Acute Assay for Mean Number of Electrodes in a Network Burst, Shafer Lab (AID 2284021);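 further: curves fitted for decreases only so hits reduce electrodes per burst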
# Summary of the method: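 Percent change from baseline was computed as mean electrode count per network burst, comparing 40 min recordings before and during compound (0.03-40 uM) exposure. Cultures were rat cortical neurons at DIV 13 or 15, recorded on MEAs at 37 C with an adaptive 8x rms threshold.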
# [16] = CCTE_Harrill_HTTr_Viability_MCF7: CCTE's 6-hour Cell Viability Assessment for the High-Throughput Transcriptomics (HTTr) Platform, in MCF-7 cells cultured in DMEM + 10% fetal bovine serum, Harrill Lab (AID 2284010)
# Summary of the method: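 MCF-7 cells in DMEM + 10% FBS, 384-well, exposed 6 h to an eight-point dilution series. Membrane integrity scored by high-content imaging of propidium iodide exclusion; bidirectional fit versus DMSO.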
# [17] = molecular target: Nucleoli Translocation, AR (gene 367) (UniProt P10275); experiment: UPITT_HCI_U2OS_AR_TIF2_Nucleoli_Antagonist: University of Pittsburgh U2OS Androgen Receptor-Transcriptional Intermediary Factor 2 (AR-TIF2) Antagonism High Content Imaging Assay for Nucleoli Translocation (AID 2283997; active means hit-call score of the fitted dose curve at least 0.9, where 1 is the maximum)
# Summary of the method: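 U2OS cells expressing RFP-tagged human AR and GFP-tagged TIF2 were imaged by high-content fluorescence microscopy for red AR signal in the nucleolar region. Compounds were screened at 20 uM final (0.2% DMSO), with activity fitted relative to DHT as baseline.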
# [18] = molecular target: Nucleoli Translocation, AR (gene 367) (UniProt P10275); experiment: UPITT_HCI_U2OS_AR_TIF2_Nucleoli_Agonist: University of Pittsburgh U2OS Androgen Receptor-Transcriptional Intermediary Factor 2 (AR-TIF2) Agonism High Content Imaging Assay for Nucleoli Translocation (AID 2283998; active means hit-call score of the fitted dose curve at least 0.9, where 1 is the maximum)
# Summary of the method: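 Nucleolar translocation of AR-RFP, with TIF2-GFP coexpressed in human osteosarcoma U2OS, imaged by high-content fluorescence. Compounds tested singly at 20 uM final, confirmed in triplicate, then titrated 0.195–50 uM final; gain-of-signal relative to DMSO.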
# [19] = molecular target: Ratio of Nucleoli Translocation and Cytoplasm, AR (gene 367) (UniProt P10275); experiment: UPITT_HCI_U2OS_AR_TIF2_Nucleoli_Cytoplasm_Ratio_Antagonist: University of Pittsburgh U2OS Androgen Receptor-Transcriptional Intermediary Factor 2 (AR-TIF2) Antagonism High Content Imaging Assay for Ratio of Nucleoli Translocation and Cytoplasm (AID 2283999; active means hit-call score of the fitted dose curve at least 0.9, where 1 is the maximum;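 further: antagonists lower the DHT-driven ratio of nucleolar to cytoplasmic red signal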)
# Summary of the method: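 U2OS cells co-expressing RFP-tagged human AR and GFP-tagged TIF2, antagonist mode with DHT as baseline. Nucleolar-to-cytoplasmic red fluorescence ratio imaged by high-content microscopy; final compound 20 uM (0.2% DMSO) primary, 0.195–50 uM (0.5% DMSO) concentration-response.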
# [20] = CCTE_Harrill_HTTr_CellCount_MCF7: CCTE's Cell Proliferation Assessment for the High-Throughput Transcriptomics (HTTr) Platform, Harrill Lab (AID 2284012; active means hit-call score of the fitted dose curve at least 0.9, where 1 is the maximum;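 further: cells exposed to compound for six hours; intended direction is loss of nuclei count meaning fewer cells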)
# Summary of the method: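 MCF7 cells exposed 6 hours to an eight-point dilution series; Hoechst-stained nuclei counted by high-content imaging. Bidirectional curve fitting against DMSO baseline.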
# Chain of Nucleoli Translocation, AR (gene 367) (P10275 whole entry, looked up): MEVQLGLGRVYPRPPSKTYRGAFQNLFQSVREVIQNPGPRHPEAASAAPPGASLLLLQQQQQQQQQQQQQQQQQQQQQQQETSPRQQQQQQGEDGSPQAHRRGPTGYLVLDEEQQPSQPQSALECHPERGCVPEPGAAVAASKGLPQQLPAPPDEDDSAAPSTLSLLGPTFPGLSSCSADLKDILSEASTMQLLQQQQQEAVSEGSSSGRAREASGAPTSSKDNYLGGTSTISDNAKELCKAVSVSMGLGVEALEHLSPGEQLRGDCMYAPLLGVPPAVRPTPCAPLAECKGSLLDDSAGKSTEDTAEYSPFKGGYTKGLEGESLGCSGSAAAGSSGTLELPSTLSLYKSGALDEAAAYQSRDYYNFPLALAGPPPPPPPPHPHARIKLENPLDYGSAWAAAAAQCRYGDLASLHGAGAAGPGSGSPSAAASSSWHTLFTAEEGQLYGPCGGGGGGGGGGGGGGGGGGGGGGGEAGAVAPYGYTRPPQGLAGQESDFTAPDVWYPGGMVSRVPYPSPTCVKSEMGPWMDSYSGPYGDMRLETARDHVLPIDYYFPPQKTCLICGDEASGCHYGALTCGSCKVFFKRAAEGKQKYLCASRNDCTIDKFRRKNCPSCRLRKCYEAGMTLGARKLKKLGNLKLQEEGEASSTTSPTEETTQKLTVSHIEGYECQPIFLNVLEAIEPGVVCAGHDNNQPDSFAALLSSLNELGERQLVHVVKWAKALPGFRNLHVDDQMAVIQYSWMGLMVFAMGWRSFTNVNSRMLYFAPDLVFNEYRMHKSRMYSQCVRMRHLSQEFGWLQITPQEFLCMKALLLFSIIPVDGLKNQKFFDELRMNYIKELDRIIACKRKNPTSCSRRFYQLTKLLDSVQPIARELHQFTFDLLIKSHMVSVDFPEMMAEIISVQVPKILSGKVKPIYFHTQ
# Chain of Ratio of Nucleoli Translocation and Cytoplasm, AR (gene 367) (P10275 whole entry, looked up): as above
smiles,measurement,setting,value
NC(=O)NN=Cc1ccc([N+](=O)[O-])o1,AC50,[1],50 µM (active)
same,outcome,[2],inactive
same,AC50,[3],50 µM (active)
same,outcome,[4],inactive
same,outcome,[5],inactive
COCc1nnc(-c2ccc[n+]([O-])c2)n1-c1c(Cl)c(Cl)cc2[nH]c(=O)c(=O)[nH]c12,outcome,[6],inactive
same,outcome,[7],inactive
same,outcome,[8],inactive
same,outcome,[5],inactive
same,outcome,[9],inactive
same,outcome,[10],inactive
same,AC50,[11],30 µM (active)
same,outcome,[12],inactive
same,AC50,[13],4.76 µM (active)
same,AC50,[14],10.9 µM (active)
same,outcome,[15],inactive
O=C(O)c1cccc(C(=O)O)c1,outcome,[16],inactive
same,outcome,[5],inactive
O=c1[nH]cnc2c1ncn2[C@H]1CC[C@@H](CO)O1,outcome,[16],inactive
same,outcome,[5],inactive
COc1cc(C(C)C)c2c(c1)S(=O)(=O)N(COc1cc(=O)n3cccc(OCCN4CCCCC4)c3n1)C2=O,AC50,[17],5.14 µM (active)
same,outcome,[18],inactive
same,outcome,[19],inactive
same,outcome,[6],inactive
same,outcome,[7],inactive
same,outcome,[8],inactive
same,outcome,[16],inactive
same,outcome,[5],inactive
same,outcome,[9],inactive
same,AC50,[10],5 µM (active)
same,outcome,[11],inactive
same,AC50,[12],7.87 µM (active)
same,outcome,[13],inactive
same,AC50,[14],1.03 µM (active)
same,outcome,[15],inactive
c1ccc(C(O[C@@H]2CCCN(CCc3ccc4c(c3)OCO4)C2)c2ccccc2)cc1,outcome,[7],inactive
same,outcome,[8],inactive
same,outcome,[16],inactive
same,outcome,[5],inactive
same,outcome,[20],inactive
same,outcome,[9],inactive
same,outcome,[10],inactive
same,AC50,[11],4.15 µM (active)
same,outcome,[12],inactive
same,AC50,[13],4.49 µM (active)
same,outcome,[14],inactive
same,outcome,[15],inactive
OCc1ccccc1,outcome,[17],inactive
same,outcome,[19],inactive
same,outcome,[7],inactive
same,outcome,[8],inactive
same,outcome,[5],inactive
same,outcome,[20],inactive
same,outcome,[9],inactive
same,outcome,[10],inactive
same,outcome,[11],inactive
same,outcome,[12],inactive
same,outcome,[13],inactive
same,outcome,[14],inactive
same,outcome,[15],inactive
O=C(NO)C1(NS(=O)(=O)c2ccc(Oc3ccc(F)cc3)cc2)CCOCC1,AC50,[1],39.2 µM (active)
same,AC50,[2],31.2 µM (active)
same,outcome,[3],inactive
same,outcome,[4],inactive
same,outcome,[5],inactive
same,outcome,[20],inactive
O=S(=O)(O)c1ccc(N=Nc2c(O)ccc3cc(S(=O)(=O)O)ccc23)cc1,outcome,[7],inactive
same,outcome,[8],inactive
same,outcome,[5],inactive
same,outcome,[20],inactive
same,outcome,[9],inactive
same,outcome,[10],inactive
same,outcome,[11],inactive
same,outcome,[12],inactive
same,outcome,[13],inactive
same,outcome,[14],inactive
same,outcome,[15],inactive
OC(CCl)CCl,outcome,[7],inactive
same,outcome,[8],inactive
same,outcome,[16],inactive
same,outcome,[5],inactive
same,outcome,[20],inactive
same,outcome,[9],inactive
same,outcome,[10],inactive
same,outcome,[11],inactive
same,outcome,[12],inactive
same,outcome,[13],inactive
same,outcome,[14],inactive
same,outcome,[15],inactive
CC[C@H](C)C(=O)O[C@H]1C[C@H](O)C=C2C=C[C@H](C)[C@H](CC[C@@H](O)C[C@@H](O)CC(=O)O)[C@H]21,outcome,[7],inactive
same,outcome,[8],inactive
same,outcome,[5],inactive
same,outcome,[9],inactive
same,outcome,[10],inactive
same,outcome,[11],inactive
same,outcome,[12],inactive
same,outcome,[13],inactive
same,outcome,[14],inactive
same,outcome,[15],inactive
